Test results as given in PMC5540273 (PLoS ONE, 2017).

Columns and labels:
Conditions in all cases: concentration: 1 μM, replicates: in singlicate; n = 1
[1] = tested on: T1, RSK1(Kin.Dom.2-C-terminal)
T1 construct: gene RPS6KA1

[2] = tested on: T2, RSK2(Kin.Dom.1-N-terminal)
T2 construct: gene RPS6KA3

[3] = tested on: T3, RSK2(Kin.Dom.2-C-terminal)
T3 construct: gene RPS6KA3

[4] = tested on: T4, RSK3(Kin.Dom.1-N-terminal)
T4 construct: gene RPS6KA2

[5] = tested on: T5, RSK3(Kin.Dom.2-C-terminal)
T5 construct: gene RPS6KA2

[6] = tested on: T6, RSK4(Kin.Dom.1-N-terminal)
T6 construct: gene RPS6KA6

[7] = tested on: T7, RSK4(Kin.Dom.2-C-terminal)
T7 construct: gene RPS6KA6

[8] = tested on: S6K1
[9] = tested on: SBK1
[10] = tested on: SGK2
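Further: KINOMEscan kinase panel screen.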

Row | SMILES | %Inh [1] | %Inh [2] | %Inh [3] | %Inh [4] | %Inh [5] | %Inh [6] | %Inh [7] | %Inh [8] | %Inh [9] | %Inh [10]
1 | Fc1ccc(-c2nn3cccc(F)c3c2-c2ccncc2)cc1 [GW475620] | 24% | 9% | 33% | 7% | 0% | 16% | 78% | 5% | 12% | 11%
2 | Cn1cnc2c(N)ncnc21 [SKF-97623] | 100% | 0% | 0% | 0% | 8% | 0% | 2% | 0% | 0% | 0%
3 | COc1ccc2cc(-c3nc(-c4ccccc4C(C)C)[nH]c3-c3ccncc3)ccc2c1 [SB-660566] | 0% | 3% | 18% | 19% | 0% | 25% | 11% | 8% | 2% | 0%
4 | Nc1nccc(-c2c(-c3ccc(F)cc3)ncn2C2CCN(Cc3ccccc3)CC2)n1 [SB-219980] | 41% | 41% | 0% | 4% | 5% | 30% | 63% | 6% | 35% | 0%
5 | Cc1ccc(NC(=O)Nc2ccc(Cl)c(C(F)(F)F)c2)cc1-c1ccc(C(=O)Nc2ccncc2)cc1 [GSK1398470] | 3% | 5% | 0% | 9% | 14% | 2% | 22% | 15% | 64% | 0%
6 | O=C(Nc1n[nH]c2nc(-c3ccco3)c(Br)cc12)C1CCN(Cc2ccccc2)C1.O=C(O)[C@H](O)[C@@H](O)C(=O)O (stereo not shown) [SB-742034] | 0% | 35% | 0% | 6% | 0% | 16% | 12% | 23% | 19% | 27%
7 | COC(=O)C(Cc1ccccc1)NC(=O)NC1CCN(c2ccnc(Nc3ccc(F)cc3)n2)C1 (stereo not shown) [GSK1379714] | 0% | 0% | 19% | 5% | 10% | 1% | 9% | 2% | 13% | 0%
8 | CC(=O)c1c(C)c2cnc(Nc3ccn(C)n3)nc2n(C2CCCC2)c1=O | 4% | 0% | 0% | 0% | 0% | 0% | 0% | 0% | 0% | 0%
9 | Cc1ccccc1-c1cc(-c2c[nH]nc2-c2ccccn2)ccn1 [GW680061] | 14% | 10% | 15% | 2% | 0% | 0% | 22% | 2% | 0% | 0%
10 | COc1cccc(C2=C(Nc3cc(Cl)c(O)c(Cl)c3)C(=O)NC2=O)c1 [SB-390767] | 0% | 11% | 37% | 0% | 0% | 0% | 0% | 20% | 0% | 11%
11 | CNC(=O)c1ccc(C)c(-n2c(C)cc(OCc3ccc(F)cc3F)c(Br)c2=O)c1 | 0% | 0% | 0% | 10% | 0% | 0% | 0% | 0% | 0% | 0%
12 | O=c1cc(N2CCOCC2)nc2n(Cc3cccc(Cl)c3Cl)c3ccccc3n12 [GSK2299009] | 5% | 19% | 53% | 4% | 0% | 0% | 5% | 14% | 28% | 37%
13 | CS(=O)(=O)Cc1ccc(Nc2nccc(-c3c(-c4cccc(NC(=O)C5CCCCC5)c4)nn4ncccc34)n2)cc1 [GSK350559] | 33% | 13% | 11% | 12% | 0% | 17% | 9% | 24% | 34% | 40%
14 | COc1ccc(CSc2nnc(-c3ccc4c(c3)CCO4)o2)cc1 | 0% | 0% | 3% | 0% | 5% | 0% | 17% | 0% | 0% | 0%
15 | Cc1ccc(-c2nc(Nc3ccncc3)c3ccccc3n2)s1 [GSK189015] | 18% | 7% | 21% | 3% | 12% | 0% | 28% | 0% | 4% | 4%
16 | COc1ccc(CSc2nnc(-c3ccc4ncsc4c3)o2)cc1C(F)(F)F | 0% | 0% | 0% | 0% | 0% | 0% | 9% | 0% | 0% | 0%
17 | O=c1cc(N2CCOCC2)nc2n(Cc3ccccc3F)ccn12 [GSK2297428] | 0% | 0% | 0% | 3% | 0% | 0% | 0% | 0% | 0% | 0%

Row | SMILES | %Inh [1] | %Inh [2] | %Inh [3] | %Inh [4] | %Inh [5] | %Inh [6] | %Inh [7] | %Inh [8] | %Inh [9] | %Inh [10]
18 | COc1ccc(Nc2nccc(NCCNC(=O)Nc3cc(C)ccc3C)n2)cc1 [GSK1379899] | 0% | 4% | 9% | 0% | 0% | 0% | 0% | 0% | 0% | 0%
19 | CC(=O)c1c(C)c2cnc(Nc3ccc(N4CCNCC4)cn3)nc2n(C2CCCC2)c1=O | 0% | 0% | 0% | 0% | 0% | 0% | 1% | 0% | 0% | 0%
20 | Cc1c(Cn2c(C)c(C)n3c(=O)cc(N4CCOCC4)nc23)cccc1C(F)(F)F [GSK2328680] | 0% | 0% | 2% | 7% | 0% | 0% | 5% | 0% | 22% | 0%
21 | COc1cccc(NC(=O)Nc2ccc(C)c(-c3ccc(C(=O)Nc4ccncc4)cc3)c2)c1 [GSK1398474] | 0% | 0% | 0% | 7% | 19% | 0% | 22% | 18% | 8% | 0%
22 | CC[C@@H]1CO[C@H](C(=O)Nc2ccccc2)CN1c1cc(-c2ccc3c(N)n[nH]c3c2)nc(NC)n1 [GSK2376236] | 31% | 0% | 2% | 26% | 16% | 0% | 7% | 0% | 0% | 0%
23 | CCn1c(-c2ccccc2)nc2cnccc21 [SB-733416] | 0% | 1% | 23% | 28% | 0% | 8% | 0% | 22% | 9% | 9%
24 | Cn1cncc1C(=O)NC1CCN(c2ccnc(Nc3ccc(F)cc3)n2)C1 (stereo not shown) [GSK1379717] | 12% | 5% | 0% | 0% | 12% | 0% | 15% | 7% | 16% | 7%
25 | Cc1nccc(-c2c(-c3ccc(F)cc3)ncn2CCCN2CCOCC2)n1.Cl [SB-282975] | 5% | 29% | 44% | 9% | 0% | 22% | 6% | 9% | 29% | 27%
26 | Cc1ccc(NC(=O)Nc2ccc(Cl)cc2)cc1-c1ccc(C(=O)Nc2ccncc2)cc1 [GSK1398472] | 0% | 2% | 6% | 15% | 0% | 0% | 20% | 8% | 19% | 8%
27 | Cn1cncc1-c1cc2c(Nc3ccc(OCc4ccccc4)cc3)ncnc2cn1 [GW281179] | 0% | 0% | 0% | 3% | 0% | 0% | 9% | 3% | 36% | 10%
28 | COc1cccc(CNC(=O)NC2CCN(c3ccnc(Nc4ccc(F)cc4)n3)C2)c1 (stereo not shown) [GSK1379723] | 0% | 9% | 28% | 0% | 0% | 0% | 6% | 0% | 22% | 8%
29 | CSc1ccc(-c2nc3n(c2-c2ccncc2)CCC3)cc1 [SKF-105561] | 62% | 0% | 20% | 0% | 35% | 8% | 70% | 0% | 30% | 7%
30 | COc1ccc(Nc2nccc(N3CCC(NC(=O)c4cc5ccccc5s4)C3)n2)cc1 (stereo not shown) [GSK1379738] | 4% | 10% | 4% | 1% | 0% | 0% | 0% | 0% | 2% | 0%
31 | O=C1NC(=O)C(c2ccc(Cl)cc2)=C1Nc1ccc(O)cc1 [SB-340867] | 0% | 13% | 0% | 0% | 0% | 0% | 0% | 0% | 0% | 0%
32 | Fc1ccc(-c2nc3n(c2-c2ccncc2)CCS3)cc1 [GI98581] | 22% | 1% | 7% | 18% | 11% | 0% | 88% | 33% | 21% | 6%
33 | Nc1cccc(-c2ccc3c(N)n[nH]c3c2)n1 [GSK2192730] | 21% | 3% | 0% | 6% | 19% | 0% | 17% | 7% | 2% | 6%
34 | CC(=O)c1cccc(NC(=O)NC2CCN(c3ccnc(Nc4ccc(F)cc4)n3)C2)c1 (stereo not shown) [GSK1379710] | 14% | 0% | 30% | 17% | 6% | 0% | 21% | 0% | 5% | 0%
